An excerpt weighted towards active compounds, which were near 27% of everything screened.
CYP2C9 inhib: human CYP2C9 inhibition; AID 777; P11712; 20% of 96,000 active; CYP2C9 Supersomes, luciferin-H conversion, luminescence; inhibition, % at 5 µM;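 active = blocking of liver enzyme CYP2C9 beyond about 50% at 5 µM, limit read from the data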
Target sequence (P11712 whole entry, looked up): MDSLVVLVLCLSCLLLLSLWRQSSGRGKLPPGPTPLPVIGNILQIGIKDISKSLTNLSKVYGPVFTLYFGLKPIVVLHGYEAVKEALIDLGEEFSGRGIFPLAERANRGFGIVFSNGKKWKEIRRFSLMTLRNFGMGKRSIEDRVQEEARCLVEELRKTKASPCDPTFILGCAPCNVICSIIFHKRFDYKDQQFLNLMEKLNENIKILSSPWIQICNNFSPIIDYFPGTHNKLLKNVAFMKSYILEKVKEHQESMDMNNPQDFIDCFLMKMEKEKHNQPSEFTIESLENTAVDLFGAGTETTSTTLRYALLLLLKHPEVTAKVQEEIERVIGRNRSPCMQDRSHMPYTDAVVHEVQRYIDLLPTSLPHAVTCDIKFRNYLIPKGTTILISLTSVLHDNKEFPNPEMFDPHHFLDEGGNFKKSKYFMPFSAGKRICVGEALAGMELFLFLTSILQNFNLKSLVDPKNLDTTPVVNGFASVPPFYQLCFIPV
Cav32 inh: human Cav3.2 channel inhibition, primary screen; O95180; AID 449739; 4% of 100,000 active; Cav3.2-expressing cells, Fluo-4 calcium fluorescence FDSS; stronger effect = lower value; B-score at 10 µM;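 active = single-dose well whose peak fluorescence ratio is a statistical outlier from its plate by either plate-standardised score or position-corrected B-score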
CYP2C19 act: activators of human cytochrome P450 2C19; AID 1025; 96,000 tested, under 10 active; recombinant CYP2C19, luciferin-H EGE luminescence; stronger effect = higher value; 0 = fully inhibited enzyme, 1 = untreated enzyme; P33261; activation factor at 5 µM;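 active = activation factor of at least 2 at 5 µM in the primary screen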
CYP2C19 inhib: inhibitors of human CYP2C19 | inhibition, % at 5 µM | 21% of 96,000 active | CYP2C19 Supersomes, luciferin-H EGE luminescence, 30 min | AID 778;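 active = CYP2C19 inhibition above a set limit at 5 µM in the primary screen, cut at about 50% in these data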
CYP2C9 activ: CYP2C9 (human) activation; recombinant CYP2C9, luciferin-H conversion, luminescence; stronger effect = higher value; factor 1 = untreated enzyme, 0 = blocked; activation factor at 5 µM; 1.4% of 96,000 active; AID 1024;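 active = activation factor of 2 or more for CYP2C9 at a 5 µM dose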
A number is an active result; . = inactive; / = no result given.

SMILES	CYP2C9 inhib	Cav32 inh	CYP2C19 act	CYP2C19 inhib	CYP2C9 activ
COc1nc2c(C)cccc2cc1-c1noc(-c2ccco2)n1	.	.	.	.	.
CCc1[nH]nc2c1C(c1ccc(Br)s1)C(C#N)=C(N)O2 (stereo not given)	66.2	.	.	67.3	.
O=C(NCc1cccnc1)c1c(F)c(F)c(F)c(F)c1F	.	.	.	80.6	.
CC(=O)c1c(C)nn(CCC(=O)O)c1C	.	.	.	.	.
CCCCOc1ccc(S(=O)(=O)Nc2ccc(NC(C)=O)cc2)cc1	/	.	/	/	/
CSc1ccccc1NC(=O)Nc1ccccc1	.	.	.	57.7	.
O=C(Nc1ccc(SC(F)F)cc1)C1=COCCO1	.	.	.	.	.
CC1CCN(CCCNC(=O)c2ccc(CSCc3cccc(Cl)c3)o2)CC1	.	.	.	.	.
CCOC(=O)C1C(=O)CC(=O)CC1CC(C)SCC (stereo not given)	.	.	.	.	.
COc1ccc(-c2nc3nc(C)cc(C)n3n2)cc1	.	.	.	.	.
CCOC(=O)c1ccc(NC(=O)CN(c2ccc(C)cc2)S(=O)(=O)c2c(C)nn(C)c2C)cc1	.	.	.	.	.
COc1ccccc1NC(=O)N(Cc1ccco1)Cc1cc2cccc(C)c2[nH]c1=O	82	.	.	90	.
C/C(=N/NC(=O)Cc1cccc2ccccc12)c1cccs1	.	.	.	76.2	.
Cc1c(S(=O)(=O)N2CCN(C(c3ccccc3)c3ccccc3)CC2)c(=O)n(C)c(=O)n1C	.	.	.	.	.
Cc1cccc(-c2nnc(SCc3cc(=O)[nH]c4ccccc34)n2C)c1	.	.	.	84	2.1
Cc1ccc(-c2nnc(CSc3nc4cc5c(cc4cc3C)OCO5)o2)cc1	65	.	.	.	.
C/C(=N\NC(=O)C1CC1c1ccccc1)c1cccs1 (stereo not given)	51.4	.	.	88.2	.
COc1cc(OC)cc(-c2cc3nc(C)cc(N4CCN(C(=O)c5ccco5)CC4)n3n2)c1	.	/	.	55	.
Cc1cccc(-n2c(SCc3cc(=O)n4c(C)cccc4n3)nc3[nH]ncc3c2=O)c1	.	/	.	.	.
Nc1nnc(SCCOc2ccc(Br)cc2)s1	.	.	.	82	.
C/C(=N\NC(=O)C1CCCN(S(=O)(=O)c2ccccc2)C1)c1ccncc1 (stereo not given)	69	4.1	.	.	.
CCOc1cc(Br)c(C(=O)O)cc1OC	.	.	.	.	.
CCOC(=O)C1=C(C)N=C2SC(C)C(=O)N2C1c1ccc(C(=O)OC)cc1 (stereo not given)	58	-7.5	.	73	.
CCOc1cccc(=O)c2c(C)n(C)c(C)c12	.	.	.	52	.
O=C(Cn1nc(-c2ccc(F)cc2)ccc1=O)Nc1ccc(C(=O)NC2CC2)cc1	.	.	.	.	.
SMILES	CYP2C9 inhib	Cav32 inh	CYP2C19 act	CYP2C19 inhib	CYP2C9 activ
O=C(CN(C(=O)Cn1nnc(-c2ccccc2F)n1)c1cccc2c1CCCC2)NCc1ccccc1	96	-6.1	.	.	.
CC(/C=N\Nc1nnc2c(n1)[nH]c1c(C)cccc12)=C\c1ccco1	.	.	.	.	.
Cc1cc(NC(=O)CSc2c3c(nc4ccccc24)CCC3)no1	56	/	.	55	.
CCOC(=O)C(=CNc1cc(C)nn1-c1ccc(Cl)cc1)C(=O)OCC	77.2	.	.	71.2	.
CC(/C=N/NC(=O)c1ccc(Br)cc1)=C\c1ccccc1	.	.	.	.	.
COc1ccc(NC(=O)CSc2nnc(Cc3cccn3C)n2-c2ccc(OC)cc2)cc1	59	-8.1	.	.	.
COc1ccc(C)cc1S(=O)(=O)N(C)CC(=O)Nc1ccccc1	90	.	.	91	.
Cc1ccc(S(=O)(=O)Nc2nc3ccccc3nc2NCc2ccco2)cc1C	100	/	.	.	.
O=C(CSc1nnc(CNc2ccccc2)o1)N1CCN(C(=O)c2ccco2)CC1	/	.	/	/	/
CNc1ccccc1C(=O)OCC(C)=O	/	.	/	/	/
Cc1c(Cc2ccccc2)c(=O)oc2c(C)c(OCc3nn[nH]n3)ccc12	81	.	.	.	.
CCCCC1=CC2=C(c3ccco3)C(=O)C(C)(OC(=O)c3ccc(OC)cc3)C(=O)C2=CN1CCN1CCOCC1 (stereo not given)	/	.	/	/	/
CCOc1ccc(Cc2nnc(SCC(=O)c3ccc(OC)cc3)o2)cc1	.	.	.	.	.
Cc1ccc2c(c1)cc(CN(CCc1ccccc1)C(=O)N1CCOCC1)c1nnnn12	64	.	.	53	.
O=C(CSc1ncn(-c2ccccc2)n1)Nc1ccc2c(c1)OCO2	90.3	.	.	94.7	.
COc1ccc(CCNC(=O)C2CC2)cc1OC	.	.	.	.	.
COc1ccc(N=C2SC(C(=O)O)CC(=O)N2Cc2ccc(OC)c(OC)c2)cc1 (stereo not given)	.	/	.	.	.
